# From ChEMBL document CHEMBL1961873, “Compounds: GSK PKIS; Assays: Nanosyn kinase panel” (2012)
# Where “and” joins values, the source holds several entries; their conditions need not be identical. Equal entries are not always repeated.
# Assays:
# [1] = target: Mitogen-activated protein kinase kinase kinase kinase 4 (Homo sapiens) (UniProt O95819); details: at 1 µM;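 also: reported figure is an averaged inhibition value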
# [2] = target: Dual specificity mitogen-activated protein kinase kinase 1 (Homo sapiens) (UniProt Q02750); details: at 0.1 µM
# Dual specificity mitogen-activated protein kinase kinase 1 (Homo sapiens), sequence (Q02750 whole entry): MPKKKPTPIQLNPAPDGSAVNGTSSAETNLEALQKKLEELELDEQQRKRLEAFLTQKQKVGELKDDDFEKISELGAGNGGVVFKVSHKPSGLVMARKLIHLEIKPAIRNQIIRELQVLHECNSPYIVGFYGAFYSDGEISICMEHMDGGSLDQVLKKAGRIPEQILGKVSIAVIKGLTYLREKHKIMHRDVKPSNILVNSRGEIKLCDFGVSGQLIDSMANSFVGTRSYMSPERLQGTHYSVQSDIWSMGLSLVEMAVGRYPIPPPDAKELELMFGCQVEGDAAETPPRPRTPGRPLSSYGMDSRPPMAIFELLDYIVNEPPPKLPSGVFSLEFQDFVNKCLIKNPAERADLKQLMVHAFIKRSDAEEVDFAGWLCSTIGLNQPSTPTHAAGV
# [3] = target: Dual specificity mitogen-activated protein kinase kinase 1 (Homo sapiens) (UniProt Q02750); details: at 1 µM
# [4] = target: Misshapen-like kinase 1 (Homo sapiens) (UniProt Q8N4C8); details: at 0.1 µM
# [5] = target: Misshapen-like kinase 1 (Homo sapiens) (UniProt Q8N4C8); details: at 1 µM
# [6] = target: T1, Serine/threonine-protein kinase 4 (Homo sapiens) (UniProt Q13043); details: at 0.1 µM
# T1 sequence (whole entry): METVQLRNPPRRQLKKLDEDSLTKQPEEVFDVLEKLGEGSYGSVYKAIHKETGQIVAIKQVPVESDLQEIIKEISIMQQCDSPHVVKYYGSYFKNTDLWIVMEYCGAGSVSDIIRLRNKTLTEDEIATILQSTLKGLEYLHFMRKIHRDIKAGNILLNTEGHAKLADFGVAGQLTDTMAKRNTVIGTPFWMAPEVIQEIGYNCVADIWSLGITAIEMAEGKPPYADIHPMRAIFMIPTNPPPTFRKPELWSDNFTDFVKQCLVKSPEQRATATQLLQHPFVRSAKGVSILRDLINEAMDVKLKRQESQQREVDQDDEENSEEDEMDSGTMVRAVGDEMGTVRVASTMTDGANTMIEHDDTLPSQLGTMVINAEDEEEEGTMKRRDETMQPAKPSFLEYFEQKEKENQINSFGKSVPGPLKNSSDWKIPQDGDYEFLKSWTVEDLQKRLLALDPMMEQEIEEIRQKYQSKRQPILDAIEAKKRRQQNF
# [7] = target: T1, Serine/threonine-protein kinase 4 (Homo sapiens); details: at 1 µM
# [8] = target: T2, Serine/threonine-protein kinase 3 (Homo sapiens) (UniProt Q13188); details: at 0.1 µM
# T2 sequence (whole entry): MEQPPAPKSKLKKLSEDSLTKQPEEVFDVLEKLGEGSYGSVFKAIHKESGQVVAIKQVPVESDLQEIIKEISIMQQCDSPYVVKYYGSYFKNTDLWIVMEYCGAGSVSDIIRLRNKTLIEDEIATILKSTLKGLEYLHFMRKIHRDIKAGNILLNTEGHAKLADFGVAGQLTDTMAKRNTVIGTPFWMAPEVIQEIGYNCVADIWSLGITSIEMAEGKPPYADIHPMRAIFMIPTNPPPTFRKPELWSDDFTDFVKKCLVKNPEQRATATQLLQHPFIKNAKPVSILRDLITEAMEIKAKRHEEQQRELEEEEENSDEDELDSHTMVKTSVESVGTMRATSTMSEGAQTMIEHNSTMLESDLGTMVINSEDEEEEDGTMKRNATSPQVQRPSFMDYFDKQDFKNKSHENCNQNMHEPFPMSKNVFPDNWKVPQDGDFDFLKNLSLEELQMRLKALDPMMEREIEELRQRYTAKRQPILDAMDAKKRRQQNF
# [9] = target: T2, Serine/threonine-protein kinase 3 (Homo sapiens); details: at 1 µM
# [10] = target: Serine/threonine-protein kinase 26 (Homo sapiens) (UniProt Q9P289); details: at 0.1 µM
# Serine/threonine-protein kinase 26 (Homo sapiens), sequence (Q9P289 2-416 limits assumed): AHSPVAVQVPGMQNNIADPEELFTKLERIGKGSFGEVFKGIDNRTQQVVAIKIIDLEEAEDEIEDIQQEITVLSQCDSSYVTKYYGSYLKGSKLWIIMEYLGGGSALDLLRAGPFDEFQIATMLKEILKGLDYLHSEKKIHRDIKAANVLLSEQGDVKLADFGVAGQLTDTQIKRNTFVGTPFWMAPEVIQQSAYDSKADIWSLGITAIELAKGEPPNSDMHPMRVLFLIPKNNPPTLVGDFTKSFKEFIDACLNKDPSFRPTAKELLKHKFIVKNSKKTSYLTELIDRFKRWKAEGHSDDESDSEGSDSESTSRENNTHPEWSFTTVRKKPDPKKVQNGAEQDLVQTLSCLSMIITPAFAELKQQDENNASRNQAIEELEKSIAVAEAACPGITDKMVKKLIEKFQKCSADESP
# [11] = target: Serine/threonine-protein kinase 26 (Homo sapiens) (UniProt Q9P289); details: at 1 µM
# [12] = target: Serine/threonine-protein kinase PAK 1 (Homo sapiens) (UniProt Q13153); details: at 0.1 µM
# [13] = target: Serine/threonine-protein kinase PAK 1 (Homo sapiens) (UniProt Q13153); details: at 1 µM
# [14] = target: Serine/threonine-protein kinase PAK 2 (Homo sapiens) (UniProt Q13177); details: at 0.1 µM
# Serine/threonine-protein kinase PAK 2 (Homo sapiens), sequence (Q13177 whole entry): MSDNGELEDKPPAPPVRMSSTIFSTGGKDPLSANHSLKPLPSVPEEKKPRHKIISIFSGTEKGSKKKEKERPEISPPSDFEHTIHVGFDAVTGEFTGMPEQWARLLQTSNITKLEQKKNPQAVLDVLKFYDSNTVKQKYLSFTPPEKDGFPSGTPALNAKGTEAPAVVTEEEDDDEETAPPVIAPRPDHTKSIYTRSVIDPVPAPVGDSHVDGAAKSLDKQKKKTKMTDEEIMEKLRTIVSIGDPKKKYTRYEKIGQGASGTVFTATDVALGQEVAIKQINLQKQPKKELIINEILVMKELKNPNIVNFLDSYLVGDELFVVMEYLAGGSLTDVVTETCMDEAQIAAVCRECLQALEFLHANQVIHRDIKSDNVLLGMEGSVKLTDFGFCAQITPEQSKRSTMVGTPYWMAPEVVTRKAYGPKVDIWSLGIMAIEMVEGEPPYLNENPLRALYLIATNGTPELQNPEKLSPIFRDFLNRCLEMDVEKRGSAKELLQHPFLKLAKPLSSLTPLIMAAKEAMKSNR
# [15] = target: Serine/threonine-protein kinase PAK 2 (Homo sapiens) (UniProt Q13177); details: at 1 µM
# [16] = target: Serine/threonine-protein kinase PAK 3 (Homo sapiens) (UniProt O75914); details: at 0.1 µM
# Serine/threonine-protein kinase PAK 3 (Homo sapiens), sequence (O75914 whole entry, looked up): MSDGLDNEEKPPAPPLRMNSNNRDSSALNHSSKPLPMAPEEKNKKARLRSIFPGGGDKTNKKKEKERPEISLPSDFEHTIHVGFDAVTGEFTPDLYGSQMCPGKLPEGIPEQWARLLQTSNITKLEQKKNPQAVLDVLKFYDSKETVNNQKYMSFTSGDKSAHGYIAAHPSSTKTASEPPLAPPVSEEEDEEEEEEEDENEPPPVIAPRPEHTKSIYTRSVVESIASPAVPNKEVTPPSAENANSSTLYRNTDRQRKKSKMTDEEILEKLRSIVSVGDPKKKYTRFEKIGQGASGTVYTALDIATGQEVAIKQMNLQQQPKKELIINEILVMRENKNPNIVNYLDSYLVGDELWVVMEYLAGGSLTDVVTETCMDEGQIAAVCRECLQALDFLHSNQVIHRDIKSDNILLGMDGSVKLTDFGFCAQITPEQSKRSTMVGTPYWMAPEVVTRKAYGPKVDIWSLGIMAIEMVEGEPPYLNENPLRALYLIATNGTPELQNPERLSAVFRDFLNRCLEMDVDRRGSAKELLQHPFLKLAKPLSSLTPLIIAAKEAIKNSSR
# [17] = target: Serine/threonine-protein kinase PAK 3 (Homo sapiens) (UniProt O75914); details: at 1 µM
# [18] = target: Serine/threonine-protein kinase PAK 5 (Homo sapiens) (UniProt Q9P286); details: at 0.1 µM
# Serine/threonine-protein kinase PAK 5 (Homo sapiens), sequence (Q9P286 whole entry, looked up): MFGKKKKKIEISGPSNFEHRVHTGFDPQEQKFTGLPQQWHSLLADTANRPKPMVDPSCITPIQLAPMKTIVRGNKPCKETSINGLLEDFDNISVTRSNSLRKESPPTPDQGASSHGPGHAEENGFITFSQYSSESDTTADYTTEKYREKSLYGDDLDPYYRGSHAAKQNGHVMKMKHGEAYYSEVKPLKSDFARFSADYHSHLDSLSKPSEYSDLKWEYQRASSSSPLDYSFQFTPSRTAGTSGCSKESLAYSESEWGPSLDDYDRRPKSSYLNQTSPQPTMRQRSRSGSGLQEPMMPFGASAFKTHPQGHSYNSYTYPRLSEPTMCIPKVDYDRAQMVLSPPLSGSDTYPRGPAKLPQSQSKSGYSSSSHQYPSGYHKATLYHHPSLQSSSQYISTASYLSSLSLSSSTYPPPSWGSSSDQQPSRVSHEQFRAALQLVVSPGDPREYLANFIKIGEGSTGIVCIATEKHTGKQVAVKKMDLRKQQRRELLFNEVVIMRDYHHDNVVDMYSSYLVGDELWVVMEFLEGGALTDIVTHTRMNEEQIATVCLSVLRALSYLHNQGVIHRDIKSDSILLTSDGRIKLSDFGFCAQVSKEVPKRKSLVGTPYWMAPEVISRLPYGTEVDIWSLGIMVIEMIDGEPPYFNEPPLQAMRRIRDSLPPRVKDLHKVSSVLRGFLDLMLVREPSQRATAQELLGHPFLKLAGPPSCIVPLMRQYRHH
# [19] = target: Serine/threonine-protein kinase PAK 5 (Homo sapiens) (UniProt Q9P286); details: at 1 µM
# [20] = target: Serine/threonine-protein kinase PAK 6 (Homo sapiens) (UniProt Q9NQU5); details: at 0.1 µM;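 also: mean PAK6 inhibition reported from the GSK PKIS screen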
# Serine/threonine-protein kinase PAK 6 (Homo sapiens), sequence (Q9NQU5 whole entry, looked up): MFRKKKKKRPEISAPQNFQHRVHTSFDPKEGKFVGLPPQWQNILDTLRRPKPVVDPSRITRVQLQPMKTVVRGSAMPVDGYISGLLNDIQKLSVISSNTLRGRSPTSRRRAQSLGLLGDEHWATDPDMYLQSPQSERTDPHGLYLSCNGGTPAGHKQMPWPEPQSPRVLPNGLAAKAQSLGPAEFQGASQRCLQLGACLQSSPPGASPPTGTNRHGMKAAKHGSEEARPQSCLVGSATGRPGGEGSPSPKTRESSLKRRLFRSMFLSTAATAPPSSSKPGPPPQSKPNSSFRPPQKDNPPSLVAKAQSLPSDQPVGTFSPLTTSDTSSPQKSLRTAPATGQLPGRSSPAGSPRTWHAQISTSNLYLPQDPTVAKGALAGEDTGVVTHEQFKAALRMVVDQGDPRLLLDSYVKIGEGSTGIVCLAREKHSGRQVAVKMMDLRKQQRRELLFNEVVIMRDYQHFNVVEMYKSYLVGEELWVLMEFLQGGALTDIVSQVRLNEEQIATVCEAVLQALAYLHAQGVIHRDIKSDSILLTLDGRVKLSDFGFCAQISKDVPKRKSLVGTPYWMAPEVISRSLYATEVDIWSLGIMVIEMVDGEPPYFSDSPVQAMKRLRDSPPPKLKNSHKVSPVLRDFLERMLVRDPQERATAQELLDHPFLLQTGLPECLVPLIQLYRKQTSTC
# Mitogen-activated protein kinase kinase kinase kinase 4 (Homo sapiens), sequence (O95819 2-1239 limits assumed): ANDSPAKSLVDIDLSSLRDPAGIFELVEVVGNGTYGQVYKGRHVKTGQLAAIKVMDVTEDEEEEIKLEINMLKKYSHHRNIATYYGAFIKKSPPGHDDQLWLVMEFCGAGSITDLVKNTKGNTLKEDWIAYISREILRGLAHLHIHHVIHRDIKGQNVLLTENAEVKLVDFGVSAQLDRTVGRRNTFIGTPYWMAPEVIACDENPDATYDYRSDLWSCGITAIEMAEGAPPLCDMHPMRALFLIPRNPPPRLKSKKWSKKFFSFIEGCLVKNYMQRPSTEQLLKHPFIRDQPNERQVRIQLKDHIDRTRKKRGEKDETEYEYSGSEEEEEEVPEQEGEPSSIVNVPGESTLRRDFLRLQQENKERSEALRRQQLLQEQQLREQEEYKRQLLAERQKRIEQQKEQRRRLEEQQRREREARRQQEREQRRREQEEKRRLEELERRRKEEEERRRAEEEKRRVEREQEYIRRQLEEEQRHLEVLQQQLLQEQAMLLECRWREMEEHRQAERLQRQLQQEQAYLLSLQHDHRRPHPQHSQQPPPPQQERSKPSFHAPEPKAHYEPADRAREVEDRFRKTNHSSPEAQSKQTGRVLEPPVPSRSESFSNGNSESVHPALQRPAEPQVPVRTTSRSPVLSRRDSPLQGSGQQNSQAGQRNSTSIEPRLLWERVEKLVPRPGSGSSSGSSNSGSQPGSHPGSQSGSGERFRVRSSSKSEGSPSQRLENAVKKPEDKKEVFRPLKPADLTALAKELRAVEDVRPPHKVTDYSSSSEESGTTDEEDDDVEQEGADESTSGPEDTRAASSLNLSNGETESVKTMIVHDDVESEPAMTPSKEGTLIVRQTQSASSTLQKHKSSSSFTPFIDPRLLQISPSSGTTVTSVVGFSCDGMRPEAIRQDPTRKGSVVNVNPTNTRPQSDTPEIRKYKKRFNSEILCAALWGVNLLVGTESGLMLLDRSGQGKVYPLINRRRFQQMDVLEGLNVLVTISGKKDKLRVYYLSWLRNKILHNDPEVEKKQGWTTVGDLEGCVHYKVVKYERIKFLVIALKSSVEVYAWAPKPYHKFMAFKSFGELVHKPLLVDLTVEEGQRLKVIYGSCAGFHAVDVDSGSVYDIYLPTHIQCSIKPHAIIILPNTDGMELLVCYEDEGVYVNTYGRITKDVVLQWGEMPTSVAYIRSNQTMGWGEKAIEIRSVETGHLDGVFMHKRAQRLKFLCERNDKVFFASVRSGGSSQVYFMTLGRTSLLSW
SMILES,inhibition [1],inhibition [2],inhibition [3],inhibition [4],inhibition [5],inhibition [6],inhibition [7],inhibition [8],inhibition [9],inhibition [10],inhibition [11],inhibition [12],inhibition [13],inhibition [14],inhibition [15],inhibition [16],inhibition [17],inhibition [18],inhibition [19],inhibition [20]
CC(C)c1ccc(-c2cc(-c3c[nH]nc3-c3ccccn3)ccn2)cc1,53.8%,0.36%,2.47%,7.67%,37.6%,0.63%,-0.98%,1.18%,0.64%,0.06%,3.31%,1.09%,-1.39%,0.93%,-0.21%,-0.3%,0.21%,-1.29%,-0.36%,2.8%
COC(=O)Nc1nc2ccc(Oc3ccc(NC(=O)Nc4cc(C(F)(F)F)ccc4F)cc3)cc2s1,8.34%,0.28%,1.52%,2.27%,6.19%,-0.61%,-1.63%,-0.86%,-0.3%,0.45%,1.71%,-2.89%,1.52%,-1.5%,-0.42%,-1.09%,0.28%,0.53%,-1.37%,2.82%
CN(C)CCNC(=O)Nc1ccc(N(C)c2ccnc(Nc3ccc(CS(C)(=O)=O)cc3)n2)cc1,14.6%,4.9%,4.12%,5.87%,10.1%,6.4%,11.4%,6.63%,6.98%,-0.89%,-2.49%,4.61%,9.49%,1.79%,2.9%,3.73%,4.29%,1.15%,6.27%,-1.56%
CCN1CCC(C(=O)Nc2n[nH]c3nnc(-c4cccc(F)c4F)cc23)CC1,6.9%,2.15%,2%,2.44%,5.72%,0.2%,4.08%,-0.56%,2.63%,0.52%,0.11%,-3.4%,-3.06%,-1.1%,-2.04%,-0.81%,-0.69%,0%,1.08%,-5.45%
Cc1cc(O)cc(C)c1/C=C/c1cncc(C(=O)OC(C)(C)C)c1,15.2%,4.02%,3.99%,6.01%,9.55%,3.56%,8.26%,2.81%,6.28%,0.35%,2.31%,5.41%,2.7%,-0.11%,0.96%,2.25%,2.76%,0.52%,4.26%,2.02%
Nc1nonc1-c1nc2cnccc2n1C1CC1,39.8% and 40%,3% and 3.58%,6.15% and 7.11%,9.13% and 8.38%,30.2% and 28.1%,6.61% and 2.32%,23.1% and 15.3%,6.77% and 2.58%,17.9% and 12.6%,-0.67% and -1.23%,-0.64% and -0.44%,6.95% and 4.45%,7.1% and 6.44%,3.23% and 1.09%,2.18% and 0.82%,4.18% and 2.78%,5.29% and 3.12%,0.47% and 4.24%,1.66% and 0.23%,7.48% and 3.54%
CCn1c(-c2nonc2N)nc2cncc(C(=O)NCCNC)c21,11.3%,4.81%,3.62%,7.39%,10.8%,3.84%,6.56%,5.96%,7.27%,-3.72%,-4.29%,6.24%,7.29%,1.98%,2.75%,5.11%,5.12%,3.97%,7.69%,0.36%
CN1CCC(n2cnc(-c3ccc(F)cc3)c2-c2ccnc(NCCO)n2)CC1,17.5%,4.13%,5.25%,7.76%,15.8%,7.06%,10.4%,7.55%,9.48%,-1.24%,1.34%,5.86%,7.1%,2.03%,2.52%,3.99%,3.76%,0.7%,1.35%,3.38%
COc1cc(N2CCN(C(C)C)CC2)ccc1Nc1nc(Nc2cccc(F)c2C(=O)O)c2cc[nH]c2n1,10.1%,4.86%,2.88%,4.85%,9.35%,5.23%,9.21%,5.03%,9.11%,-0.64%,2.17%,6.19%,5.79%,1.31%,2.49%,4.37%,4.9%,3.7%,4.16%,0.22%
NS(=O)(=O)c1ccc(N/N=C2\C(=O)Nc3cccc(CCc4ccncc4)c32)cc1,16.9%,1.96%,3.3%,4%,10.8%,31.3%,48.9%,20.1%,29.8%,10.5%,9.93%,1.58%,2.13%,0.84%,0.54%,0.06%,0.66%,1.07%,3.39%,-5.12%
CN1CCC(C(=O)Nc2n[nH]c3nc(-c4ccc(O)cc4)c(Br)cc23)CC1,35.4% and 22.5%,6.37% and 2.39%,5.03% and 2.15%,7.75% and 5.32%,28.1% and 15.2%,6.69% and 1.72%,14.7% and 2.3%,6.33% and 2.47%,13.2% and 3.69%,1.4% and 1.72%,21.2% and 19.8%,7.92% and -0.37%,5.42% and 3.31%,0.62% and -0.51%,1.42% and -0.53%,4.2% and 1.97%,5.02% and 1.71%,-5.26%,-8.73% and 0.52%,-2.46% and -9.85%
CS(=O)(=O)CCNCc1ccoc1-c1ccc2ncnc(Nc3ccc(OCc4ccccc4)cc3)c2c1,4.29%,1.46%,2.49%,1.28%,2.65%,1.95%,2.79%,2.37%,3.29%,-1.84%,-0.88%,-2.84%,-0.82%,-0.75%,-2.34%,-3.57%,-0.05%,-0.34%,3.51%,-5.6%
COc1ccc(-c2nn3ncccc3c2-c2ccnc(Nc3ccc(F)c(F)c3)n2)cc1,16.4%,6.07%,3.87%,9.98%,13.8%,6.88%,11.6%,5.53%,10.2%,-0.41%,0.76%,3.1%,5.49%,1.93%,0.93%,2.36%,5.12%,3.31%,0.77%,5.78%
